A number with no mark means an inactive call.
Columns and labels:
[1] = system: Caenorhabditis elegans dauer (daf-2(e1370)); test: proportion of mobile C. elegans dauer larvae relative to DMSO control (fraction of DMSO control); higher = more viable, less nematicidal, active = 0.63 or less; extreme values may be limits of the assay; settings: 60 µM; 5 days; temperature: 20 °C
Method in brief: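 Synchronized C. elegans daf-2(e1370) larvae were held at 25 °C for 48 h on MYOB plates with E. coli OP50 to form dauers, and about 20 dauers were added per 96-well well in liquid NGM. Compound was pinned to 60 µM final (0.6% v/v DMSO), and sealed plates were shaken at 200 rpm for 5 days at 20 °C. The proportion of mobile worms was scored under a dissection microscope relative to DMSO controls and averaged over two biological replicates.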

Ditylenchus dipsaci = test: proportion of mobile D. dipsaci (mixed stage) relative to DMSO control (fraction of DMSO control); higher = more viable, less nematicidal, active = 0.86 or less; extreme values may be limits of the assay; settings: 60 µM; 5 days; temperature: 20 °C
Method in brief: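 D. dipsaci were grown on pea plants in Gamborg B-5 agar and extracted through a filter funnel into water, and about 20 worms were added per 96-well well in distilled water. Compound was pinned to 60 µM final (0.6% v/v DMSO), and sealed plates were shaken at 200 rpm for 5 days at 20 °C. After 2 µL 1 M NaOH was added, mobile worms were scored microscopically. Mobility was expressed relative to DMSO controls and averaged over two biological replicates.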

SMILES | proportion of mobile C. elegans dauer larvae [1] | proportion of mobile D. dipsaci (Ditylenchus dipsaci)
O=C(Nc1ccccc1-c1nc(-c2ccncc2)no1)c1ccccc1Cl | 1 | 1
Cc1ccc(-c2nc(-c3ccc(Br)cc3)no2)cc1 | 1 | 1
COc1ccc(Cl)cc1-c1nc(-c2ccccc2C)no1 | 1 | 1
COc1cccc(-c2nnc(SCC(=O)NC3CCCCC3)o2)c1 | 1 | 1
O=C(CSc1nnc(-c2ccc(Br)cc2)o1)Nc1ccc2ccccc2c1 | 1 | 1
Fc1ccc(-c2noc(-c3ccc(Br)cc3)n2)cc1 | 1 | 1
Cc1ccc(-c2nnc(SCc3ccccc3C#N)o2)cc1 | 1 | 1
COc1ccccc1-c1noc(-c2ccccc2F)n1 | 1 | 1
COc1ccccc1NC(=O)c1ccccc1-c1nc(-c2ccc(Cl)cc2)no1 | 1 | 1
COc1cccc(-c2noc(COc3cccc(C)c3)n2)c1 | 1 | 1
Cc1[nH]c2ccc(-c3nnc(SCC(=O)NCc4ccc(F)cc4)o3)cc2c1C | 1 | 1
C(=C\c1ccccc1)/CSc1nnc(-c2ccncc2)o1 | 1 | 1
Cc1cc(OCc2nc(-c3ccccc3)no2)ccc1Br | 1 | 1
COc1cccc(-c2nnc(SCc3ccccc3)o2)c1 | 1 | 1
COc1ccc(Cl)cc1-c1noc(COc2ccc(Cl)cc2)n1 | 1 | 1
O=C(CSc1nnc(-c2ccco2)o1)Nc1ccc(F)cc1 | 1 | 1
Brc1cccc(-c2nc(-c3ccncc3)no2)c1 | 1 | 1
Cc1ccc(-c2noc(-c3cccc(Br)c3)n2)cc1 | 1 | 1
Cc1cccc(-c2noc(COc3ccc(C)c(C)c3)n2)c1 | 1 | 1
Cc1csc(NC(=O)CSc2nnc(-c3ccccc3Cl)o2)n1 | 1 | 1

SMILES | proportion of mobile C. elegans dauer larvae [1] | proportion of mobile D. dipsaci (Ditylenchus dipsaci)
Cc1cc(Cl)ccc1NC(=O)CSc1nnc(-c2ccncc2)o1 | 1 | 1
Cc1ccc(-c2noc(-c3ccccc3C(=O)N3CCC(C)CC3)n2)cc1 | 1 | 1
O=C(Nc1ccccc1-c1nc(-c2ccncc2)no1)c1ccc(Cl)cc1 | 1 | 1
COc1cccc(-c2noc(-c3c(F)cccc3F)n2)c1 | 1 | 1
CCOc1ccccc1-c1nc(-c2ccc(NC(=O)c3ccncc3)cc2)no1 | 1 | 1
Clc1cccc(-c2nc(-c3ccccc3Cl)no2)c1 | 1 | 1
O=C(CSc1nnc(-c2cccc(Br)c2)o1)c1ccc2c(c1)CCCC2 | 1 | 1
COc1nc(-c2ccccc2)ccc1-c1noc(-c2ccco2)n1 | 1 | 1
CC(C)C(=O)Nc1ccccc1-c1nc(-c2cccnc2)no1 | 1 | 1
Cc1ccc(-c2nc(-c3ccccc3Cl)no2)cc1 | 1 | 1
Brc1ccc(-c2nc(-c3ccc4c(c3)OCO4)no2)cc1 | 1 | 1
COc1ccc(-c2nc(-c3ccccc3Cl)no2)cc1 | 1 | 1
COC(=O)c1ccc(CSc2nnc(-c3ccncc3)o2)cc1 | 1 | 1
COc1cccc(-c2nc(-c3ccc(Cl)cc3)no2)c1 | 1 | 1
O=C(CSc1nnc(-c2ccccc2)o1)Nc1cc(C(F)(F)F)ccc1Cl | 1 | 1
C=CCOc1cccc(-c2nc(-c3cccnc3)no2)c1 | 1 | 1
Cc1cc(OCc2nc(-c3ccncc3)no2)cc(C)c1Br | 1 | 1
Ic1cccc(-c2nc(-c3cccnc3)no2)c1 | 1 | 1
COc1ccccc1-c1nc(-c2cccc(Br)c2)no1 | 1 | 1
COc1ccc(OCc2nc(-c3ccccc3)no2)cc1 | 1 | 1

— the supplement of paper PMC11219838
